Assay [1] in a line: qHTS assay for small molecules that induce genotoxicity in human embryonic kidney cells expressing luciferase-tagged ATAD5 (AID 651632). Further: nearly all actives have a fitted effect of over 15% in size. A digest of the protocol: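 DMSO vehicle served as the control. HEK293T reporter cells, 16 hr at 37C, then 30 min Amplite at room temperature; ATAD5 induction is measured as luciferase activity.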
(In qHTS, concentration-response curves come from the screen itself.)

Assay [2] in a line: qHTS assay for small molecule agonists of the p53 signaling pathway - cell viability (AID 651633; calls by dose curve;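 further: p53RE-bla HCT reporter cells with a stable beta-lactamase p53 reporter; series mostly up to about 83 µM; nearly all actives have a fitted effect of over 30% in size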). In outline:
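p53RE-bla cells were treated with compound for 16 hours at 37 C. Cytotoxicity was then measured as CellTiter-Glo luminescence after 30 min at room temperature.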

Assay [3] can be described thus: qHTS assay for small molecules that induce genotoxicity in human embryonic kidney cells expressing luciferase-tagged ATAD5 - cell viability (AID 651634; calls by dose curve; further: nearly all actives have a fitted effect of over 25% in size). In outline:
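Here HEK293T cells with the ATAD5 luciferase reporter are incubated with test compounds for 15.5 hr, and cytotoxicity is then gauged by measuring protease activity in live cells using fluorescence.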

Assay [4] can be described thus: qHTS assay to test for compound auto fluorescence at 590 nm (red) in HepG2 cells (AID 720674). In outline: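 Fluorescence at 590 nm emission following 540 nm excitation was recorded from HepG2 wells one hour after compound transfer, with DMSO-only wells as vehicle and Rose Bengal sodium equivalency as the scale.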
Assay [5] can be described thus: qHTS assay to test for compound auto fluorescence at 535 nm (green) in HepG2 cells (AID 720675).
Assay [6] in a line: qHTS assay to test for compound auto fluorescence at 460 nm (blue) in HEK293 cells (AID 720678). In outline: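 Triamterene serves as the blue fluorophore standard. Compound signal at 405/460 nm is read in HEK293 wells (2,000 cells, 10% dialyzed FBS) after overnight treatment at 37C.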
Assay [7] is described as follows: qHTS assay to test for compound auto fluorescence at 590 nm (red) in HEK293 cells (AID 720679). A digest of the protocol:
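We plated HEK293 cells in 10% dialyzed FBS medium, let them adhere for 4-5 hr, then added 23 nL compound. Overnight at 37C and 5% CO2 preceded fluorescence measurement at 540/590nm.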

The nature of assay [8]: qHTS assay to test for compound auto fluorescence at 535 nm (green) in HEK293 cells (AID 720680).
A short description of assay [9]: qHTS assay to test for compound auto fluorescence at 460 nm (blue) in HEK293 cell free culture (AID 720681). A digest of the protocol:
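Compounds were added to cell-free DMEM with 10% FBS and fluorescence read directly. The blue channel used 405 nm excitation and 460 nm emission, with triamterene as the reference fluorophore.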

A short description of assay [10]: qHTS assay to test for compound auto fluorescence at 535 nm (green) in HEK293 cell free culture (AID 720682). In outline: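 No cells present: wells hold DMEM supplemented with 10% FBS, into which compound or vehicle is pinned. Green emission is then recorded (485 nm excitation, 535 nm emission) and scaled to fluorescein.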
Assay [11] in a line: qHTS assay to test for compound auto fluorescence at 590 nm (red) in HEK293 cell free culture (AID 720683). In outline: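 Cell-free wells of DMEM with 10% FBS received compound, and intrinsic fluorescence was read at excitation/emission 540/590 nm. Values expressed as equivalence to Rose Bengal sodium.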
Assay [12] is described as follows: qHTS assay to test for compound auto fluorescence at 460 nm (blue) in HepG2 cell free culture (AID 720685). In outline:
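Cell-free plates of MEM plus 10% FBS received 23 nL compound or DMSO vehicle; blue-channel (405/460 nm) intensity scored against triamterene as reference fluorophore.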

Assay [13] can be described thus: qHTS assay to test for compound auto fluorescence at 535 nm (green) in HepG2 cell free culture (AID 720686).
Assay [14] in a line: qHTS assay to test for compound auto fluorescence at 460 nm (blue) in HepG2 cells (AID 720687). In outline: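 HepG2 cells in MEM with 10% FBS, attached overnight at 37 C, were exposed to compound or DMSO for 1 hr at 37 C, 5% CO2. Blue fluorescence was read at 405/460 nm, with triamterene as reference fluorophore.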
Assay [15] deals with Glucocorticoid receptor (Homo sapiens) (UniProt P04150). The assay is described as follows: qHTS assay to identify small molecule agonists of the glucocorticoid receptor (GR) signaling pathway (AID 720691; active means well fitted activation curve with a large enough effect in the signal ratio in the repeat runs, not every such curve was filed as active; the % refers to the signal ratio). In outline: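 Compounds in DMSO, alongside positive controls, were added to GR-bla HeLa reporter cells and incubated 18 h at 37 C; GRE-driven beta-lactamase was detected by fluorescence after 2 h with FRET substrate at room temperature.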

Assay [16] has the same target. Nature of the assay: qHTS assay to identify small molecule antagonists of the glucocorticoid receptor (GR) signaling pathway (AID 720692; active means well fitted inhibition curve with a large enough effect in the signal ratio in the repeat runs, not every such curve was filed as active; the % refers to the signal ratio). In outline: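 In a 1536-well cell format, compounds were added 4 h after seeding GR-bla HeLa cells, together with dexamethasone at 5 nM final; reporter activity was measured by FRET-substrate fluorescence following 18 h at 37 C.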

Assay [17] in a line: qHTS assay for small molecule disruptors of the mitochondrial membrane potential - cell viability (AID 720634; calls by dose curve;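 further: human HepG2 liver cancer cells; series mostly up to about 83 µM; nearly all actives have a fitted effect of over 20% in size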). A digest of the protocol: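 Viability of HepG2 cells is scored from ATP content by luminescence; cells are exposed to compound for 1 hr at 37 C and 5% CO2, then dosed with m-MPI dye before the CellTiter-Glo reagent.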
Assay [18] is described as follows: qHTS assay to test for compound auto fluorescence at 590 nm (red) in HepG2 cell free culture (AID 720684). A digest of the protocol: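 Rose Bengal sodium served as the reference for red signal. Test compounds were dispensed into serum-containing MEM (10% FBS) without cells, and plates were read at 540/590 nm.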
A short description of assay [19]: qHTS assay for small molecule disruptors of the mitochondrial membrane potential (AID 720635). Further: potency means the concentration at half of the fitted maximal effect. A digest of the protocol: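 HepG2 cells exposed to compound 1 hr at 37C, then Mito-MPS dye 30 min. Ratio read of aggregate (540/590 nm) versus monomer (490/535 nm) fluorescence.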

SMILES strings stand for the structures. Values without a mark were called inactive. Inconclusive results are not listed. The source made the active and inactive calls. Unless noted, the call rests on the fitted dose curve; in most records, active means well fitted curve in the direction sought with a large enough effect in the repeat runs; inconclusive means weak or mixed curves; inactive means no such curve, though single readings can be large; an effect the other way counts as inactive or inconclusive.
On the % scale 0 is the no-effect control and ±100 the full control effect.

Glucocorticoid receptor (Homo sapiens), sequence (P04150 whole entry, looked up): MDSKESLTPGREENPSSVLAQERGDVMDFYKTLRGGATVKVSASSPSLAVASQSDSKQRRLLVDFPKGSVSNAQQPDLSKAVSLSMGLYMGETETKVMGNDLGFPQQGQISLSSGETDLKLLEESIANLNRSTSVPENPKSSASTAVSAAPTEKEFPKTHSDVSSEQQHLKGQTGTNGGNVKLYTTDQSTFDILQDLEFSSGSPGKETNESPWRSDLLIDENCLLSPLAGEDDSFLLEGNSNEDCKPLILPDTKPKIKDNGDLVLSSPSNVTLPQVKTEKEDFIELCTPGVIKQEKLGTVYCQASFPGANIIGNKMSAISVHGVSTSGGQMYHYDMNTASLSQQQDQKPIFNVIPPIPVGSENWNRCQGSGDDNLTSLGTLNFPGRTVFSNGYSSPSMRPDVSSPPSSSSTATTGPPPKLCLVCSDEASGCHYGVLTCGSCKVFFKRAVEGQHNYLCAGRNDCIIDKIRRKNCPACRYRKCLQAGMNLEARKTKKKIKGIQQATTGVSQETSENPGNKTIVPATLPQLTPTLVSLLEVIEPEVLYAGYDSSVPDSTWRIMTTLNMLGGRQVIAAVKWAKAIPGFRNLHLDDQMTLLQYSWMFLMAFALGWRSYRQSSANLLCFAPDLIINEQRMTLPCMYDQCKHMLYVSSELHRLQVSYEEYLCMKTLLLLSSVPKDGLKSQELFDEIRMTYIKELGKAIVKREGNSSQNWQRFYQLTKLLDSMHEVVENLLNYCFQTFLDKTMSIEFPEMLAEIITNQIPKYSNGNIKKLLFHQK

On to `CC(=O)Oc1cc(C(C)C)c(OCCN(C)C)cc1C`, for which the Potency result in [1], in assay [2], in assay [3], in assay [15] and in assay [16] was “inactive” each time. Also, the fluorescence, relative to Rose Bengal in [4] is 0.0269% [at 18.6 µM]. Also, the fluorescence, % of fluorescein control is 0.0486% [at 18.6 µM] in assay [5] and -0.0374% [at 18.6 µM] in [13]. Also, the fluorescence, % of triamterene in [6] is -0.184% [at 18.6 µM]. For the same molecule, the fluorescence, % of fluorescent control in assay [7] was -0.192% [at 18.6 µM]; in assay [9] it was -0.142% [at 18.6 µM]; in [11], -0.128% [at 18.6 µM]; in assay [12], -0.0726% [at 18.6 µM]; in assay [14], -0.0099% [at 18.6 µM]. Also, the fluorescence, % of fluorescein in assay [8] is -0.013% [at 18.6 µM]. Also, in assay [10], the activity change was -0.0795% [at 18.6 µM].
Consider `CC1(O)CSC(C)(O)CS1` (stereo not given), for which the Potency entry in assay [1], in [2], in [3], in assay [17], in assay [15] and in [16] was “inactive” each time. For the same molecule, the result in assay [4], in assay [5], in assay [6], in [7], in assay [9] and in assay [10] was inactive. Moreover, the outcome in assay [11], in assay [12], in [13] and in assay [14] was inactive.
Take `CN1C(=O)CC(c2ccccc2)C1=O` (stereo not given): the Potency result in [1], in assay [2], in assay [3], in assay [17], in [15] and in assay [16] was “inactive” throughout. For the same molecule, the outcome in assay [4], in [5], in assay [6], in assay [7], in [8] and in [9] was inactive. Further, the molecule was classed as inactive in [10], in assay [11], in [18], in assay [12], in assay [13] and in [14].
Consider `Cc1nnc(SCC2=C(C(=O)O)N3C(=O)[C@@H](NC(=O)Cn4cnnn4)[C@H]3SC2)s1`, for which the Potency entry in assay [1], in [2], in [3] and in assay [19] was “inactive” in each case. The result in [4], in assay [5], in assay [6], in assay [7], in [9] and in assay [10] was inactive. Besides, the molecule was called inactive in [11], in assay [12], in assay [13] and in [14].
As to `CCCCNc1ccc(C(=O)OCCN(CC)CC)cc1`, the Potency entry in [1], in assay [2], in assay [3] and in assay [19] was “inactive” in each case. Also, the outcome in assay [4], in assay [5], in [6], in [7], in assay [8] and in assay [9] was inactive. Also, the call in assay [10], in assay [11], in assay [18], in [12], in [13] and in assay [14] was inactive.
Regarding `CC1CN(c2ccccc2)NC1=O` (stereo not given), the Potency result in [1], in [2], in [3], in [17] and in assay [15] was “inactive” each time. In addition, the result in [4], in assay [5], in assay [6], in assay [8], in assay [9] and in assay [10] was inactive. The molecule was classed as inactive in assay [11], in assay [18], in assay [12], in [13] and in [14].
Regarding `CN1CCN(C2=Nc3cc(F)ccc3Cc3ccccc32)CC1`, the Potency result in [1], in [2], in assay [3], in assay [17], in assay [15] and in [16] was “inactive” in each case. Besides, the molecule was classed as inactive in assay [4], in assay [6], in assay [7], in assay [8], in assay [10] and in [11]. Further, the result in assay [18], in [13] and in assay [14] was inactive.
As to `CN(C)CCOc1ccccc1Cc1ccccc1`, the Potency result in assay [1], in assay [2], in [3] and in [17] was “inactive” each time. The Potency in [19] was 2660 nM (active). Also, the molecule was classed as inactive in [4], in assay [6], in [7], in assay [8], in assay [9] and in assay [10]. In addition, the molecule was classed as inactive in [12], in [13] and in assay [14].

Source of the values: PubChem BioAssay (Tox21).
